Measured values from PubChem BioAssay (NCI).
Compounds without any hit were thinned out: in the full panel of roughly 83,000, 20% have a hit.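 Negative percent growth values reflect cell death: -40 means 40% of the cells present at the start died, and -100 means all died.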 Values without a mark were called inactive. Activity calls are given as the source filed them. How the source made its calls: active means growth percent below 10; inactive means the rest.

What follows are compounds tested on SW-620 colon (assay: NCI-60 one-dose screen, 48 h (100 = growth as untreated, 0 = no growth, -100 = all killed)). Details: 10 µM unless noted.

Q: How did the growth turn out when `O=c1c2cc(Br)cc(Br)c2nc(-c2ccc(Cl)cc2)n1/N=C\c1ccccc1F` was run?
A: 82.5%

Q: For `O=C(O)CSc1ccc(NCc2oc(CO)cc(=O)c2O)cc1`, which growth is on record?
A: 105%

Q: With `O=C(c1ccccc1)C1OC1C(=O)c1ccccc1` (stereo not drawn) as the compound, how does the growth read?
A: 27.7%

Q: Which growth does the source give for `CS(=O)(=O)c1ccc(C(=O)Nc2ccc(Cl)c(-c3ccccn3)c2)c(Cl)c1` here?
A: 20.8%

Q: `COc1ccccc1/C=N\Nc1ccc([N+](=O)[O-])cn1` was tested. Which growth did it give?
A: 124%

Q: `CCN1C(=O)N(CC)C2C1N=C(SC)N2/N=C/C=C/c1ccccc1OC` (stereo not drawn) was tested. Which growth did it give?
A: 22.7%

Q: `O=C(c1ccccc1)C(CCc1ccccn1)CCc1ccccn1` was tested. Which growth did it give?
A: 107%

Q: With `C=C[C@H]1CCC/C=C/[C@@H]2C[C@H](O)C[C@H]2[C@H](O)/C=C/C(=O)O1` as the compound, how does the growth read?
A: -63.8% (active)

Q: `CCN1C(=O)N(CC)C2C1NC(=O)N2/N=C/C=C/c1ccccc1` (stereo not drawn) was tested. Which growth did it give?
A: 24.2%

Q: Which growth does the source give for `O=[N+]([O-])c1ccc(N/N=C/c2ccccc2O)nc1` here?
A: 52.6%

Q: How did the growth turn out when `C#CCNc1nc(NCCNC(=O)CCl)nc(N(C)CCCCc2ccccc2)n1` was run?
A: 97.9%

Q: For `O=S1(=O)NCCCN1CCNc1nccc(-c2c(-c3cccc(O)c3)nc3sccn23)n1`, which growth is on record?
A: 88%

Q: For `OC(CCCCCCCCC(O)CN1CCc2ccccc2C1)CN1CCc2ccccc2C1` (stereo not drawn), which growth is on record?
A: 104%

Q: With `CCCCCCCCCCCCNC(=O)N[C@H](C(=O)N[C@H]1/C=C/CCNC(=O)/C=C/[C@H](C)NC1=O)C(C)C` as the compound, how does the growth read?
A: -22.3% (active)

Q: How did the growth turn out when `COc1ccccc1-[n+]1cc(-c2ccc(-c3ccccc3)cc2)n2c1CCCCC2` was run?
A: 14.6%

Q: `O=C(CCl)N1c2ccccc2Oc2ccc3ccccc3c21` was tested. Which growth did it give?
A: -81.2% (active)

Q: Which growth does the source give for `C=C(c1ccc(C(=O)NCCCn2ccnc2)cc1)c1cc2c(cc1C)C(C)(C)CCC2(C)C` here?
A: 16.5%

Q: How did the growth turn out when `COc1cc(CN2CCC(N3CCCC3=O)c3ccccc32)cc(OC)c1OC` (stereo not drawn) was run?
A: 92.3%

Q: Which growth does the source give for `CC(=O)Nc1ccc(/C=N/N2CCCCCC2)cc1` here?
A: 100%

Q: For `CCCCc1nc(Cl)c(C2CC(c3ccc(S(N)(=O)=O)cc3)=NN2c2cc(Cl)cc(Cl)c2)[nH]1` (stereo not drawn), which growth is on record?
A: 58%

Q: `O=C1NN(C(=O)c2ccccc2)C(c2ccc(Cl)c(Cl)c2)=C/C1=C\c1ccccc1[N+](=O)[O-]` was tested. Which growth did it give?
A: 13.7% [6.75 µM]

Q: For `O=C(NNC(=O)c1cccc(Cl)c1)c1ccccc1`, which growth is on record?
A: 106%

Q: For `Cc1c(C(N)=O)sc2ncn(CC(=O)NN=C3CCCCC3)c(=O)c12`, which growth is on record?
A: 97.4%

Q: How did the growth turn out when `Clc1cc(Cl)cc(-c2cnc3nonc3n2)c1` was run?
A: 63.9%

Q: `CCOC(=O)Cn1c(-c2nonc2NC(=O)c2ccccc2F)nc2ccccc21` was tested. Which growth did it give?
A: 38.5%

Q: How did the growth turn out when `COc1ccc(C(=O)O)cc1.[Ag]` was run?
A: -61.9% (active)

Q: For `COc1cccc(C2C(C#N)=C(N)Oc3cc4c(cc32)OCO4)c1` (stereo not drawn), which growth is on record?
A: 26.9%

Q: Which growth does the source give for `C=CCOC(=O)C1=C(C)NC2=C(C(=O)CCC2)C1c1ccc(F)cc1` (stereo not drawn) here?
A: 94.4%

Q: With `COc1cc(CN(c2ccc(C)cc2)C2OC(=O)c3ccccc32)cc(OC)c1OC` (stereo not drawn) as the compound, how does the growth read?
A: 36.2%

Q: With `CN1C(=O)C(C(=O)/C=C/c2ccccc2C(=O)O)C(=O)N(C)C1=O` as the compound, how does the growth read?
A: 109%

Q: Which growth does the source give for `CC1(C)OC2OC3C(CN)OC(c4ccccc4)OC3C2O1` (stereo not drawn) here?
A: 122%

Q: Which growth does the source give for `O=S(=O)(Cc1ccc(Cl)cc1Cl)c1ccc(Cl)cc1` here?
A: 37.5%

Q: How did the growth turn out when `COC(=O)OC1C(O[C@H]2C[C@H]3[C@@H]4CC=C5C[C@@H](O)CC[C@]5(C)[C@H]4CC[C@]3(C)[C@H]2[C@H](C)C(=O)CCC(C)C)OCC(O)C1OC1OCC(O)C(O)C1OC(=O)c1ccc(OC)cc1` (stereo partly drawn) was run?
A: -55.9% (active)

Q: Which growth does the source give for `CC(C)c1ccc2c(c1)CCC1C2CCCC1(C)NCc1ccccc1` (stereo not drawn) here?
A: 3.49% (active)

Q: How did the growth turn out when `CC(=O)C1CCC2C3CC(C)=C4CC(O)CCC4(C)C3CCC12C` (stereo not drawn) was run?
A: 118%

Q: `CC(CN1CCN(CC(C)Nc2ccnc3cc(Cl)ccc23)CC1)Nc1ccnc2cc(Cl)ccc12` (stereo not drawn) was tested. Which growth did it give?
A: 5.03% (active)

Q: `C=CCOC(=O)C1=C(C)NC2=C(C(=O)CC(C)(C)C2)C1c1ccc(OC)cc1` (stereo not drawn) was tested. Which growth did it give?
A: 98.9%

Q: Which growth does the source give for `CCCCCCCC/C=C/CCCCCCCC1=NC(C)(C)CN1c1ccccc1` here?
A: 82%

Q: Which growth does the source give for `COc1ccc2c(c1)N(Cc1ccc(Cl)cc1)CCC2N1CCCC1=O` (stereo not drawn) here?
A: 72.1%

Each compound was assayed on MCF7 breast in the same assay as above. Details: 10 µM unless noted.

Q: For `O=c1c2cc(Br)cc(Br)c2nc(-c2ccc(Cl)cc2)n1/N=C\c1ccccc1F`, which growth is on record?
A: 56.1%

Q: With `O=C(O)CSc1ccc(NCc2oc(CO)cc(=O)c2O)cc1` as the compound, how does the growth read?
A: 93.8%

Q: How did the growth turn out when `O=C(c1ccccc1)C1OC1C(=O)c1ccccc1` (stereo not drawn) was run?
A: 16.8%

Q: `CS(=O)(=O)c1ccc(C(=O)Nc2ccc(Cl)c(-c3ccccn3)c2)c(Cl)c1` was tested. Which growth did it give?
A: 20.4%

Q: For `COc1ccccc1/C=N\Nc1ccc([N+](=O)[O-])cn1`, which growth is on record?
A: 96.2%

Q: For `CCN1C(=O)N(CC)C2C1N=C(SC)N2/N=C/C=C/c1ccccc1OC` (stereo not drawn), which growth is on record?
A: 12.9%

Q: How did the growth turn out when `O=C(c1ccccc1)C(CCc1ccccn1)CCc1ccccn1` was run?
A: 106%

Q: `C=C[C@H]1CCC/C=C/[C@@H]2C[C@H](O)C[C@H]2[C@H](O)/C=C/C(=O)O1` was tested. Which growth did it give?
A: -50.1% (active)

Q: `CCN1C(=O)N(CC)C2C1NC(=O)N2/N=C/C=C/c1ccccc1` (stereo not drawn) was tested. Which growth did it give?
A: 12%

Q: With `O=[N+]([O-])c1ccc(N/N=C/c2ccccc2O)nc1` as the compound, how does the growth read?
A: 16.8%

Q: For `C#CCNc1nc(NCCNC(=O)CCl)nc(N(C)CCCCc2ccccc2)n1`, which growth is on record?
A: 86%

Q: `O=S1(=O)NCCCN1CCNc1nccc(-c2c(-c3cccc(O)c3)nc3sccn23)n1` was tested. Which growth did it give?
A: 91.8%

Q: How did the growth turn out when `OC(CCCCCCCCC(O)CN1CCc2ccccc2C1)CN1CCc2ccccc2C1` (stereo not drawn) was run?
A: 95.9%

Q: For `CCCCCCCCCCCCNC(=O)N[C@H](C(=O)N[C@H]1/C=C/CCNC(=O)/C=C/[C@H](C)NC1=O)C(C)C`, which growth is on record?
A: 14.1%

Q: Which growth does the source give for `COc1ccccc1-[n+]1cc(-c2ccc(-c3ccccc3)cc2)n2c1CCCCC2` here?
A: 4.74% (active)

Q: For `O=C(CCl)N1c2ccccc2Oc2ccc3ccccc3c21`, which growth is on record?
A: 10.4%

Q: `C=C(c1ccc(C(=O)NCCCn2ccnc2)cc1)c1cc2c(cc1C)C(C)(C)CCC2(C)C` was tested. Which growth did it give?
A: 35.5%

Q: Which growth does the source give for `COc1cc(CN2CCC(N3CCCC3=O)c3ccccc32)cc(OC)c1OC` (stereo not drawn) here?
A: 70.9%

Q: For `CC(=O)Nc1ccc(/C=N/N2CCCCCC2)cc1`, which growth is on record?
A: 92.2%

Q: How did the growth turn out when `CCCCc1nc(Cl)c(C2CC(c3ccc(S(N)(=O)=O)cc3)=NN2c2cc(Cl)cc(Cl)c2)[nH]1` (stereo not drawn) was run?
A: 6.51% (active)

Q: For `O=C1NN(C(=O)c2ccccc2)C(c2ccc(Cl)c(Cl)c2)=C/C1=C\c1ccccc1[N+](=O)[O-]`, which growth is on record?
A: 8.91% [6.75 µM] (active)

Q: `O=C(NNC(=O)c1cccc(Cl)c1)c1ccccc1` was tested. Which growth did it give?
A: 105%

Q: For `Cc1c(C(N)=O)sc2ncn(CC(=O)NN=C3CCCCC3)c(=O)c12`, which growth is on record?
A: 109%

Q: With `Clc1cc(Cl)cc(-c2cnc3nonc3n2)c1` as the compound, how does the growth read?
A: 69.5%

Q: Which growth does the source give for `CCOC(=O)Cn1c(-c2nonc2NC(=O)c2ccccc2F)nc2ccccc21` here?
A: 37%

Q: Which growth does the source give for `COc1ccc(C(=O)O)cc1.[Ag]` here?
A: 100%

Q: Which growth does the source give for `COc1cccc(C2C(C#N)=C(N)Oc3cc4c(cc32)OCO4)c1` (stereo not drawn) here?
A: 13.2%

Q: For `C=CCOC(=O)C1=C(C)NC2=C(C(=O)CCC2)C1c1ccc(F)cc1` (stereo not drawn), which growth is on record?
A: 95.6%

Q: Which growth does the source give for `COc1cc(CN(c2ccc(C)cc2)C2OC(=O)c3ccccc32)cc(OC)c1OC` (stereo not drawn) here?
A: 13.9%

Q: For `CN1C(=O)C(C(=O)/C=C/c2ccccc2C(=O)O)C(=O)N(C)C1=O`, which growth is on record?
A: 112%

Q: For `CC1(C)OC2OC3C(CN)OC(c4ccccc4)OC3C2O1` (stereo not drawn), which growth is on record?
A: 103%

Q: For `O=S(=O)(Cc1ccc(Cl)cc1Cl)c1ccc(Cl)cc1`, which growth is on record?
A: 22.1%

Q: For `COC(=O)OC1C(O[C@H]2C[C@H]3[C@@H]4CC=C5C[C@@H](O)CC[C@]5(C)[C@H]4CC[C@]3(C)[C@H]2[C@H](C)C(=O)CCC(C)C)OCC(O)C1OC1OCC(O)C(O)C1OC(=O)c1ccc(OC)cc1` (stereo partly drawn), which growth is on record?
A: -8.41% (active)

Q: For `CC(C)c1ccc2c(c1)CCC1C2CCCC1(C)NCc1ccccc1` (stereo not drawn), which growth is on record?
A: 75.5%

Q: `CC(=O)C1CCC2C3CC(C)=C4CC(O)CCC4(C)C3CCC12C` (stereo not drawn) was tested. Which growth did it give?
A: 100%

Q: With `CC(CN1CCN(CC(C)Nc2ccnc3cc(Cl)ccc23)CC1)Nc1ccnc2cc(Cl)ccc12` (stereo not drawn) as the compound, how does the growth read?
A: 10.6%

Q: How did the growth turn out when `C=CCOC(=O)C1=C(C)NC2=C(C(=O)CC(C)(C)C2)C1c1ccc(OC)cc1` (stereo not drawn) was run?
A: 97.4%

Q: Which growth does the source give for `CCCCCCCC/C=C/CCCCCCCC1=NC(C)(C)CN1c1ccccc1` here?
A: 86.3%

Q: With `COc1ccc2c(c1)N(Cc1ccc(Cl)cc1)CCC2N1CCCC1=O` (stereo not drawn) as the compound, how does the growth read?
A: 35.5%
